Reference: the supplement of paper PMC10849652
Of roughly 8,800 targets only a part is listed; those with a hit were picked by preference. About 0.5% of all pairs of compound and target were hits.

Experiments:
Assay in all cases: log2 fold change, soluble protein after heating vs DMSO (PISA); higher = thermal stabilisation; K562 lysate, 10 uM; active = over 0.2 and 3.5 SD of the protein, either way, in both replicates (recomputed)
[1] = compound: CC1=C(C=C(C=C1)NC(=O)C2=CC(=CC=C2)C(C)(C)C#N)NC3=CC4=C(C=C3)N=CN(C4=O)C
How it was run: (§1)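 Following dounce homogenisation of K562 pellets in PBS pH 7.4 with 1 mM MgCl2, crude extract at 1 mg/mL protein was incubated for 30 min with 10 μM compound. Aliquots were then heated for 3 min over 48°C-58°C and pooled, NP-40 was added to 0.5% at 4°C, and soluble protein was recovered as the supernatant at 21,000xg for 90 min. Channel-sum-equalised TMTpro 16plex LC-MS/MS quantified this protein. Each value, from duplicates, is a log-two fold change in thermal stability relative to solvent controls.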

[2] = compound: CCCS(=O)(=O)Nc1ccc(F)c(C(=O)c2c[nH]c3ncc(-c4ccc(Cl)cc4)cc23)c1F [vemurafenib]
How it was run: as §1

[3] = compound: CC[C@@H]1C(=O)N(C)c2cnc(Nc3ccc(C(=O)NC4CCN(C)CC4)cc3OC)nc2N1C1CCCC1
How it was run: as §1

[4] = compound: CCn1cc(-c2ccnc3[nH]c(-c4cccc(CN(C)C)c4)cc23)c(-c2ccc(NC(=O)N(C)C)cc2)n1
How it was run: as §1

[5] = compound: CN1CCC(CNc2ccc3ncc(-c4cccc(OC(F)(F)F)c4)n3n2)CC1
How it was run: as §1

[6] = compound: CN1CCN(c2nc(C3=C(c4c[nH]c5ccccc45)C(=O)NC3=O)c3ccccc3n2)CC1 [sotrastaurin]
How it was run: as §1

[7] = compound: CC(=O)c1cnc2ccc(-c3cc(Cl)c(O)c(Cl)c3)nc2c1N[C@H]1CC[C@H](CN(C)C)CC1
How it was run: as §1

[8] = compound: CC(C)(C)Cn1c(N)nc2ccc(-c3[nH]c(C(C)(C)C)nc3-c3ccc(F)cc3)nc21 [ralimetinib]
How it was run: as §1

[9] = compound: CC(C)(O)CC(=O)NCCn1ccc2ncnc(Nc3ccc(Oc4cccc(C(F)(F)F)c4)c(Cl)c3)c21
How it was run: as §1

[10] = compound: CC(C)C1=C2N=C(C=C(N2N=C1)NCC3=CC=CC=C3)NCCCCCCN
How it was run: as §1

[11] = compound: CC1=C(C(CC(=O)N1)C2=CC=C(C=C2)C(F)(F)F)C(=O)NC3=C(C=C4C(=C3)C=NN4)F
How it was run: as §1

[12] = compound: CC1=C(C2=C(C=C1)C(=O)C3=CC=CC=C3N2CCCN)C
How it was run: as §1

[13] = compound: CC1=C(C=C(C=C1)NC(=O)C2=CC(=CC=C2)N(C)C)NC(=O)C3=CC=C(C=C3)O
How it was run: as §1

[14] = compound: CC1=CC=C(C=C1)SC2=C3C=C(SC3=CN=C2)C(=O)N
How it was run: as §1

[15] = compound: CCCS(=O)(=O)Nc1ccc(F)c(C(=O)c2c[nH]c3ncc(Cl)cc23)c1F
How it was run: as §1

[16] = compound: CC[C@@H]1C(=O)N(C)c2cnc(Nc3ccc(C(=O)N[C@H]4CC[C@H](N5CCN(CC6CC6)CC5)CC4)cc3OC)nc2N1C(C)C [volasertib]
How it was run: as §1

[17] = compound: CCn1c(C(=O)N(C2CC2)C2CC2)cc2c3c(ncn3C)c(Nc3cc(C)n(C)n3)nc21
How it was run: as §1

[18] = compound: CN1CCN(CCOc2cc(OC3CCOCC3)c3c(Nc4c(Cl)ccc5c4OCO5)ncnc3c2)CC1 [saracatinib]
How it was run: as §1

[19] = compound: C=CC(=O)N1CCC[C@@H](n2nc(-c3ccc(Oc4ccccc4)cc3)c3c(N)ncnc32)C1 [ibrutinib]
How it was run: as §1

[20] = compound: CCN(CCCOc1ccc2c(Nc3cc(CC(=O)Nc4cccc(F)c4)[nH]n3)ncnc2c1)CCOP(=O)(O)O [barasertib]
How it was run: as §1

Measured: log2 fold change

LRRC9 (UniProt Q6ZRR7)
inactive: [1] 0.042 | [2] -0.011 | [3] -0.022 | [4] -0.25 | [5] 0.131 | [6] 0.01

MPDZ (UniProt O75970)
Sequence of UniProt O75970 (O75970 whole entry, looked up): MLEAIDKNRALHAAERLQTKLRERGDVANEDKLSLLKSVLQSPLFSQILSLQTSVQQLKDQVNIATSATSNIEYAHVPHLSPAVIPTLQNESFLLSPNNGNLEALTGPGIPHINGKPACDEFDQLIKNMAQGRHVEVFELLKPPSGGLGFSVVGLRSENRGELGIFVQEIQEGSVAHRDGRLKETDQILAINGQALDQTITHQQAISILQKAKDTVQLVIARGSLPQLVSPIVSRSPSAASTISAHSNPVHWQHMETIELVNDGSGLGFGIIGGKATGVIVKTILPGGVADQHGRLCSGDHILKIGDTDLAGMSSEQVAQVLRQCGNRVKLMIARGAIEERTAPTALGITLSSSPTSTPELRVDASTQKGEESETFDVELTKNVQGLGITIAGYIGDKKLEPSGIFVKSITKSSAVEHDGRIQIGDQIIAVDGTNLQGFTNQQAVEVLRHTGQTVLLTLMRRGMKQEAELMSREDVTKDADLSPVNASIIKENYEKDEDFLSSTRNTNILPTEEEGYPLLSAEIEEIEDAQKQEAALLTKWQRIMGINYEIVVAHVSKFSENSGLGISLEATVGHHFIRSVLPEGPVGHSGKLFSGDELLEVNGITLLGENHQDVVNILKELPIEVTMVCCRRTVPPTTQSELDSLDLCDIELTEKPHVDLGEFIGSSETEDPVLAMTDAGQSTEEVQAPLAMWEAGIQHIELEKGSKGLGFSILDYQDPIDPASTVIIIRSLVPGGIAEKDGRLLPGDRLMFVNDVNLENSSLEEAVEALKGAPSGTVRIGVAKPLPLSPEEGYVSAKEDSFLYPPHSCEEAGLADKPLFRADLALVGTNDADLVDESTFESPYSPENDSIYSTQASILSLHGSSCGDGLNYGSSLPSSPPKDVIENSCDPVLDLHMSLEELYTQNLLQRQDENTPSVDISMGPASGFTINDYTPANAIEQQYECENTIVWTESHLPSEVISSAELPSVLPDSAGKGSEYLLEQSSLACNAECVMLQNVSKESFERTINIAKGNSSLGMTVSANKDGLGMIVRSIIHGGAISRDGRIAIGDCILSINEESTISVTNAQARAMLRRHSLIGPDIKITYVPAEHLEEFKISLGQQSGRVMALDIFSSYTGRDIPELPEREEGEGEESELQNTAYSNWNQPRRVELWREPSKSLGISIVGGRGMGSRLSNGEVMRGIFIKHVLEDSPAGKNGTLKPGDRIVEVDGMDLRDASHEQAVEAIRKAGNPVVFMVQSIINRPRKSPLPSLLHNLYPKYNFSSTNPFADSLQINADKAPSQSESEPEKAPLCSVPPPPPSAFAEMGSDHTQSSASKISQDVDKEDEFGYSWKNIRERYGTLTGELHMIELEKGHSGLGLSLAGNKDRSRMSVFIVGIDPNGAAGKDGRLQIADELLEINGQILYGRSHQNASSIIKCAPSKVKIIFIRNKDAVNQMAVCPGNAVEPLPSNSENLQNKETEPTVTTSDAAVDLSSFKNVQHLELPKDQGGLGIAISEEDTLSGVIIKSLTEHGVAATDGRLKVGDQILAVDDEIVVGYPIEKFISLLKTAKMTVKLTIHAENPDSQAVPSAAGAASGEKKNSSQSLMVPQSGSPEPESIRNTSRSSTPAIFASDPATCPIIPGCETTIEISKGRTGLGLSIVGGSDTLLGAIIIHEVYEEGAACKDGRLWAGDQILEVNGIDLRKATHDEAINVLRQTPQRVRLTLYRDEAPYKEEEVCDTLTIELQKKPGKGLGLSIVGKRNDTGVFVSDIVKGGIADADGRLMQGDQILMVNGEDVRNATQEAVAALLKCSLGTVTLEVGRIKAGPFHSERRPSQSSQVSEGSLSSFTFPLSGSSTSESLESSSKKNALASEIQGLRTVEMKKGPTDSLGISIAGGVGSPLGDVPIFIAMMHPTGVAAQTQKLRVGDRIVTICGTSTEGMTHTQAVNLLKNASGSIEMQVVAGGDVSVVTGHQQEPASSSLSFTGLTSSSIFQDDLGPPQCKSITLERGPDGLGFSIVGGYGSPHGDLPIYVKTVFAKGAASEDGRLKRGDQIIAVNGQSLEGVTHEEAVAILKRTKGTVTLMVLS
inactive: [7] 0.264 | [8] 0.024 | [9] -0.157 | [10] -0.015 | [11] -0.173 | [12] 0.062 | [1] 0.057 | [13] 0.076 | [14] -0.029 | [2] 0.059 | [15] 0.03 | [3] 0 | [16] -0.026 | [17] -0.115 | [4] 0.129 | [5] -0.017 | [18] 0.088 | [6] 0.209

MRPL22 (UniProt Q9NWU5)
inactive: [7] 0.001 | [8] 0.018 | [9] -0.033 | [10] 0.058 | [11] 0.001 | [1] -0.017 | [13] 0.051 | [14] 0.069 | [15] 0.001 | [16] -0.002 | [17] -0.069 | [4] -0.006 | [5] -0.045 | [6] -0.013

LRRIQ1 (UniProt Q96JM4)
Sequence of UniProt Q96JM4 (Q96JM4 whole entry, looked up): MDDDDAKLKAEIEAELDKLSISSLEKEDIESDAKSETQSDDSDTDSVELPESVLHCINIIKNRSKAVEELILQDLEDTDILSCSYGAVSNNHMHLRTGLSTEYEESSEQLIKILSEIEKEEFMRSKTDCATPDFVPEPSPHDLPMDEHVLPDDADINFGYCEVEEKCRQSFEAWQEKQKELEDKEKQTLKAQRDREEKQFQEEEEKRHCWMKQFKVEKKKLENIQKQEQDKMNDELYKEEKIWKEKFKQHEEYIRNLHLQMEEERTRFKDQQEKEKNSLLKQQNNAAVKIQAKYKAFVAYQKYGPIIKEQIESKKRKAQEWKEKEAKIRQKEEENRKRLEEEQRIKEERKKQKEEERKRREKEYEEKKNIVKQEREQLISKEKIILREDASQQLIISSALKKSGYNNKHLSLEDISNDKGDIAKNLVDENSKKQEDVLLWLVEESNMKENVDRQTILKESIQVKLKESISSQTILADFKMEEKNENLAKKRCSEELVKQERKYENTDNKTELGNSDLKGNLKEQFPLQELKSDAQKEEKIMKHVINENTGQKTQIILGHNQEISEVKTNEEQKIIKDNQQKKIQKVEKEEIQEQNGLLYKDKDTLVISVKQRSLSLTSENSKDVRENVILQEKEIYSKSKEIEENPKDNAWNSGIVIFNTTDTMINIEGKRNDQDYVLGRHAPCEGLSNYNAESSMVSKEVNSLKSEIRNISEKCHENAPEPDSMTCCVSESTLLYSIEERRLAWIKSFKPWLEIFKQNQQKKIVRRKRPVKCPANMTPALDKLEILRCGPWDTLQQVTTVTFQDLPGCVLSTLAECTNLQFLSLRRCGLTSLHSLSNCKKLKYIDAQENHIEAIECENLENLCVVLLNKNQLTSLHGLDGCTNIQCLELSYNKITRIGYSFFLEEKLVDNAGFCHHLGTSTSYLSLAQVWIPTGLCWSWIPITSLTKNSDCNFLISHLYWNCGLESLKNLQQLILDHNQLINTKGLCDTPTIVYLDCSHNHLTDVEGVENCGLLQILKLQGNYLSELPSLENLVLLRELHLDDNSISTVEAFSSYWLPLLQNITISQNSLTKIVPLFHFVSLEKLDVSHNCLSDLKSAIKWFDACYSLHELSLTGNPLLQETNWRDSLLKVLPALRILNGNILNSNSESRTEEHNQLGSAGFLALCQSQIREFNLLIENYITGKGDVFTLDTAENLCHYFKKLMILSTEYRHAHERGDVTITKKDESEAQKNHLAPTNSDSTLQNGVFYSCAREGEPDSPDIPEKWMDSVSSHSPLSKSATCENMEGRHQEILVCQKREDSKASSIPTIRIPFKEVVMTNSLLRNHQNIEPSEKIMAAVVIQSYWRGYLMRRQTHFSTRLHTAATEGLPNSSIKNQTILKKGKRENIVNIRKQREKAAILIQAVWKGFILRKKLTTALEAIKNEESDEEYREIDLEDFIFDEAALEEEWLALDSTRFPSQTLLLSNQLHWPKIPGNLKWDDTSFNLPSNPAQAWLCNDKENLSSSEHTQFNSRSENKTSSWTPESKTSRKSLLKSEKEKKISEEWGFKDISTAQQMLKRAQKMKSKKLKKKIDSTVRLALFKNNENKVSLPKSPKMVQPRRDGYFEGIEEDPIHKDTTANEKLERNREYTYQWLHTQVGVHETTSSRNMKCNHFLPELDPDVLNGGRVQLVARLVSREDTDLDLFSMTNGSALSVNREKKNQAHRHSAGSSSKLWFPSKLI
inactive: [7] -0.036 | [8] -0.041 | [9] 0.019 | [13] 0.047 | [14] -0.069 | [2] -0.023 | [15] 0.02 | [16] 0.015 | [17] -0.015 | [6] 0.027
active: [1] 0.671

MAP3K6 (UniProt O95382)
inactive: [11] -0.12 | [2] -0.006 | [3] 0.164

LRIF1 (UniProt Q5T3J3)
inactive: [7] -0.088 | [8] -0.09 | [9] -0.055 | [10] 0.089 | [11] -0.143 | [12] -0.044 | [1] -0.031 | [13] 0.046 | [14] -0.197 | [2] 0.213 | [15] -0.005 | [3] -0.009 | [16] 0.042 | [17] 0.006 | [4] 0.105 | [5] 0.044 | [18] 0.046 | [6] 0.001

KIF26A (UniProt Q9ULI4)
inactive: [19] -0.022 | [8] -0.125 | [9] 0.084 | [10] 0.008 | [11] -0.02 | [12] 0.007 | [1] 0.033 | [13] -0.048 | [2] 0.135 | [20] 0 | [3] 0.08 | [17] -0.01 | [4] -0.076 | [5] -0.005 | [18] -0.067 | [6] -0.033

MDM1 (UniProt Q8TC05)
Sequence of UniProt Q8TC05 (Q8TC05 whole entry, looked up): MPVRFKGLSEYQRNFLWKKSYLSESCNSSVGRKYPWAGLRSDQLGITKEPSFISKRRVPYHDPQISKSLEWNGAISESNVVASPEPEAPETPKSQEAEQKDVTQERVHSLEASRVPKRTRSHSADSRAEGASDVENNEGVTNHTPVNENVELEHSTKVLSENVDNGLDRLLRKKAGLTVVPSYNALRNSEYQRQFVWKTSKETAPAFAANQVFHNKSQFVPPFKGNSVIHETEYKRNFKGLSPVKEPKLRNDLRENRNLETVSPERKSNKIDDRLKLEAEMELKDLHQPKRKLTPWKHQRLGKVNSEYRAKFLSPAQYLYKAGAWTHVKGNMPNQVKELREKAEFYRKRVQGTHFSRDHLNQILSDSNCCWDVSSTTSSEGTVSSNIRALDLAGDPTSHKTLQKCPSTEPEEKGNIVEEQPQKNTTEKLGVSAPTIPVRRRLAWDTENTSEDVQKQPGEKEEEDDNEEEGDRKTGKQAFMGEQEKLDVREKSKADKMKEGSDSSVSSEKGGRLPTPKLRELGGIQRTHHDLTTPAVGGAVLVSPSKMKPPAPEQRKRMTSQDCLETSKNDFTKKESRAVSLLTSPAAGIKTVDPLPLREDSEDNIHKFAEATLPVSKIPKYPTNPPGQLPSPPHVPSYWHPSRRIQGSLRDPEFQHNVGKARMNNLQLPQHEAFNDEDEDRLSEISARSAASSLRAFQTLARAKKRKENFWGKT
active: [4] -1.5 | [5] 0.512
inactive: [7] -0.006 | [8] 0.037 | [9] -0.054 | [10] -0.029 | [11] -0.027 | [12] 0.022 | [13] -0.019 | [14] -0.079 | [2] 0.024 | [15] 0.053 | [3] -0.05 | [16] 0.024 | [17] 0.075 | [18] 0.013

LSM11 (UniProt P83369)
Sequence of UniProt P83369 (P83369 whole entry, looked up): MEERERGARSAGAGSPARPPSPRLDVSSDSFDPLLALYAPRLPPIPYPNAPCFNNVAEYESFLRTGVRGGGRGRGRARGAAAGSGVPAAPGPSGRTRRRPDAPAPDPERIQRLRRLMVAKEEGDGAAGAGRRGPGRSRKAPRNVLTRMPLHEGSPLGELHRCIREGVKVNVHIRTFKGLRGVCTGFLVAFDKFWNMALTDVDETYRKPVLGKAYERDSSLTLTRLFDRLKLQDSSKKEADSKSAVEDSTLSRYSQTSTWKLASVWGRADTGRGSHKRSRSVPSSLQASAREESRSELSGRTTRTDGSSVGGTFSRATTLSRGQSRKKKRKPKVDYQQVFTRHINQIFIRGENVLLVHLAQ
inactive: [10] 0.004 | [12] -0.198 | [1] -0.161 | [2] 0.077 | [3] 0.06 | [4] 0.115 | [5] 0.212 | [18] 0.076 | [6] -0.085

LRPPRC (UniProt H7C3W8)
inactive: [2] 0.566

KMT2B (UniProt Q9UMN6)
inactive: [10] 0.53 | [12] -0.135 | [1] -0.072 | [3] -0.1 | [18] 0.081 | [6] -0.206

KIF3C (UniProt O14782)
inactive: [7] -0.041 | [8] -0.038 | [9] -0.032 | [10] -0.015 | [11] 0.03 | [12] -0.116 | [1] -0.007 | [13] 0.023 | [14] 0.044 | [2] 0.565 | [15] -0.213 | [3] -0.296 | [16] 0.186 | [17] 0.018 | [4] -0.138 | [5] -0.037 | [18] 0.02 | [6] -0.022

KRAS isoform 2 (UniProt P01116)
Sequence of UniProt P01116 (P01116 whole entry, looked up): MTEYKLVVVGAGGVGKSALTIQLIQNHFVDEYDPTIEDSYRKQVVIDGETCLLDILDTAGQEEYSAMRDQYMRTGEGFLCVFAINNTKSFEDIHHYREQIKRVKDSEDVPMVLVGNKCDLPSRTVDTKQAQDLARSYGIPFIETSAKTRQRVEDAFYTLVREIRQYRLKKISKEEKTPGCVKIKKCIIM
inactive: [7] 0.05 | [8] 0.071 | [9] -0.078 | [10] -0.05 | [12] -0.011 | [1] -0.025 | [13] 0.004 | [14] 0.059 | [15] 0.019 | [3] 0.156 | [16] -0.125 | [17] 0.077 | [18] -0.06 | [6] -0.013
